In the library only some 1.4% were active in any assay of this set; here they are far more common.
S1P2 ag: agonists of human S1P2 receptor; O95136; S1P2-expressing cell line, agonist reporter read-out; activation, % at 4.5 µM; 97,000 tested, 0.46% active; in the data active = activation above about 16%;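 also: 0% = vehicle low control and 100% = maximal reference agonist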
LYP act: LYP (human) phosphatase activation; Q9Y2R2; recombinant LYP, DiFMUP fluorescence; 0 = plate median, 100 = signal doubled; activation, % at 2 µM; 96,000 tested, 0.11% active;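 active = activation at 2 µM above a set limit, the mean plus 5 SD, cut at about 37% in these data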
Target sequence (Q9Y2R2 whole entry, looked up): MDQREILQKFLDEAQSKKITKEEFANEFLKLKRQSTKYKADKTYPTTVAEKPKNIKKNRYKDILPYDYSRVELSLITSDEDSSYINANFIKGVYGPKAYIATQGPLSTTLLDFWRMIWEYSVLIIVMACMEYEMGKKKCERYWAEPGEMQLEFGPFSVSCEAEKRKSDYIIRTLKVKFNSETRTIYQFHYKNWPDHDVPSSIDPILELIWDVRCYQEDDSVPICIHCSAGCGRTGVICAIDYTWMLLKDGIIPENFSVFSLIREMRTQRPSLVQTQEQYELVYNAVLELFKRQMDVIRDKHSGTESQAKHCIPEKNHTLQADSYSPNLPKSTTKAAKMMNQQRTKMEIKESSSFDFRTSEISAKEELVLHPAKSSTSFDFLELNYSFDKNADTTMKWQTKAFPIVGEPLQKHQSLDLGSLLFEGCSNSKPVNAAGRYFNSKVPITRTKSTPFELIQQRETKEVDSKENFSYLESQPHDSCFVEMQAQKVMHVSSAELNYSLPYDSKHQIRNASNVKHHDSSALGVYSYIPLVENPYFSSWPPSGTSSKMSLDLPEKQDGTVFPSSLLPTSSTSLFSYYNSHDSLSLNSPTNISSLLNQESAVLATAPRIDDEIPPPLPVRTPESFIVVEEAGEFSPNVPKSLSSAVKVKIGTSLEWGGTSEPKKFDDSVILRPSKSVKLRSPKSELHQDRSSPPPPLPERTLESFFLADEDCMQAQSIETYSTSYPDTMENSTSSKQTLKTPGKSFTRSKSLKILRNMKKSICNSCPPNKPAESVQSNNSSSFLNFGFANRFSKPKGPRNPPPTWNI
GALR2 blocker: blocks the human galanin receptor 2; O43603; GALR2-expressing cells, antagonist mode; inhibition, % at 4 µM; 140,000 tested, 0.39% active; AID 828; in the data active = inhibition above about 27%;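 also: cells stimulated with galanin 1-16 at roughly its EC80; 0% = agonist challenge control and 100% = basal control without agonist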
PTPN22 inh 2: inhibitors of human LYP (PTPN22) phosphatase; Q9Y2R2; recombinant LYP catalytic domain, DiFMUP fluorescence; inhibition, % at 2 µM; 96,000 tested, 0.21% active; AID 640;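 active = inhibition at 2 µM at or above a set limit, the screen mean plus 3 SD, cut at about 24% in these data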;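 also: 0% = DMSO with enzyme and 100% = enzyme fully blocked by orthovanadate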
S1P2 blocker: blocks the human S1P2 receptor; 97,000 tested, 0.21% active; cell-based S1P2 antagonist assay, inhibition at 5 uM; inhibition, % at 5 µM; O95136; AID 736; in the data active = inhibition above about 45%;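 also: CRE beta-lactamase reporter cells expressing human S1P2 stimulated with S1P; 0% = agonist at EC80 alone and 100% = agonist plus reference antagonist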
GALR2 agonist: GALR2 (human) receptor agonism | 140,000 tested, 0.48% active | AID 803 | O43603 | GALR2-expressing cells, agonist activation read-out | activation, % (test concentration not listed); in the data active = activation above about 5%, passing the limit was not always enough;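 also: 0% = vehicle buffer wells and 100% = reference agonist at full effect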
GALR2 ag confirm: confirmation of human galanin receptor 2 (GALR2) agonists; shares compounds with GALR2 agonist; GALR2-expressing cells, agonist activation; activation, % at 5.6 µM; 460 tested, 10% active; in the data active = activation above about 8.4%;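 also: 0% = buffer-only vehicle wells and 100% = full reference agonist response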
BLA act counter: counter-screen for GALR2 agonists: beta-lactamase reporter activators; 460 tested, 10% active; CHO NFAT-bla reporter, beta-lactamase FRET activation; shares compounds with GALR2 agonist; activation, % at 5.6 µM;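 active = activation above the screen-wide mean activation plus 3 SD, cut at about 8% in these data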;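 also: 0% = DMSO with PBS wells and 100% = thapsigargin positive control wells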
* marks the source's active call; other numbers are inactive results; x = no result shown.

SMILES	S1P2 ag	LYP act	GALR2 blocker	PTPN22 inh 2	S1P2 blocker	GALR2 agonist	GALR2 ag confirm	BLA act counter
O=C(Nc1ccc2c(c1)OCCO2)C1CCN(S(=O)(=O)c2cccc3nsnc23)CC1	-4	3	-10	-5	6	2	x	x
C=CCNC(=O)c1c(N)n(-c2cccc(S(N)(=O)=O)c2)c2nc3ccccc3nc12	10	-9	-6	9	1	8	2	6
COC(=O)C1=CN(CC2CCCO2)C=C(C(=O)OC)C1c1ccccc1C(F)(F)F (configuration not stated)	11	0	-8	4	2	12*	3	8
CCNC(=S)NNC(=O)c1csc2ccccc12	-6	-9	8	12	14	-3	x	x
O=C(CSc1nnc(-c2ccc(Cl)s2)o1)N1CCc2ccccc21	-4	-3	-13	3	-1	-1	x	x
Cc1ccc(/C=N/NC(=O)c2ccc(C(=O)N/N=C/c3ccc(C)s3)o2)s1	-7	5	6	-2	14	30*	2	14*
O=C(NCc1ccco1)c1cccc(F)c1	-3	2	-9	-4	21	8	-1	-1
Cc1ccc(-n2c(SCC(=O)Nc3cccc(S(N)(=O)=O)c3)nc3ccccc32)cc1	x	x	1	x	x	0	x	x
N=c1c(S(=O)(=O)c2ccccc2)cc2c(=O)n3ccccc3nc2n1CC1CCCO1 (configuration not stated)	10	4	0	-6	-25	9	2	3
Cc1c(C(=O)N2CCc3ccccc3C2)oc2ccc(S(=O)(=O)N3CCCCCC3)cc12	x	x	3	x	x	0	x	x
CSc1ccc(S(=O)(=O)NCc2ccc(Cl)cc2Cl)cc1	-1	1	-4	0	11	-2	x	x
Nn1c(SCC(=O)NC2CCCc3ccccc32)nnc1-c1ccc(Cl)cc1Cl (configuration not stated)	x	x	-3	x	x	1	x	x
CCOC(=O)/C(=N/Nc1ccccc1)c1csc(Nc2ccccc2)n1	-4	-1	-11	4	-27	56*	-1	-2
S=C(NCCc1ccccn1)Nc1cccc(Cl)c1	x	x	1	x	x	0	x	x
Cc1nc(SCc2cccc(F)c2)[nH]c(=O)c1C#N	-8	11	1	-13	-12	154*	-1	-2
COc1ccc(CNC(=O)CSc2nc(-c3ccccc3)cc(-c3cccs3)c2C#N)cc1	-1	10	-14	-10	-19	-2	x	x
O=C(COC(=O)c1ccc(CSc2ccc(Cl)cc2)cc1)Nc1ccccc1	x	x	-18	x	x	0	x	x
CCN(CC)c1ccc(/C=C/c2nc3ccccc3s2)cc1	13	4	26	0	66*	17*	5	6
O=C(Nc1cccc(Cl)c1)c1ccc(-n2cncn2)c([N+](=O)[O-])c1	-6	-7	13	9	17	-2	x	x
COc1ccc(C2=NOC(C(=O)Nc3cc(Br)ccc3O)C2)cc1OC (configuration not stated)	-4	2	-3	-4	-11	21*	0	-2
O=C1NC(c2ccco2)Nc2sc3c(c21)CCN(Cc1ccccc1)C3 (configuration not stated)	9	-14	-8	11	-10	16*	0	1
CC(=O)Nc1ccc(Sc2ncccc2C(=O)Nc2ccc(OC(F)(F)F)cc2)cn1	-5	11	-38	-7	3	22*	16*	43*
COc1cccc2sc(Nc3nc4ccc(NC(C)=O)cc4s3)nc12	x	x	4	x	x	10*	3	7
Cc1ccc(NC(=O)C2C3CC4OC(=O)C2C4C3)cc1Cl (configuration not stated)	-7	-6	1	3	-10	38*	0	0
CCCn1c2ccccc2c2nnc(SC(CC)C(=O)Nc3sc4c(c3C#N)CCCC4)nc21 (configuration not stated)	-2	4	6	-6	-23	-2	x	x
O=C(CSCc1ccccc1)N/N=C/c1cc2c(cc1Br)OCO2	x	x	4	x	x	-1	x	x
CC(C)(C)C(=O)NC(=S)NNC(=O)c1sc2ccccc2c1Cl	x	x	-6	x	x	101*	65*	108*
O=C(Cc1sc(-c2ccccc2Cl)nc1-c1ccccc1)Nc1ccccc1	-6	-1	-8	0	6	26*	3	5

Screens: PubChem BioAssay, several laboratories
